Each sequence was assayed against AT4G31550 (Arabidopsis thaliana, UniProt Q9SV15 228-325) (assay: DPI-ELISA; DPI-ELISA, streptavidin 384-well plate, 1-2 pmol biotinylated dsDNA per well, crude native E. coli extract, anti-His detection; buffer as in Brand et al. [46],; high values mean tight binding). Conditions: tags: C-terminal His (pET-DEST42); label: 5' biotin on forward strand; dsDNA, one strand shown.
Sequence of AT4G31550 (Q9SV15 228-325): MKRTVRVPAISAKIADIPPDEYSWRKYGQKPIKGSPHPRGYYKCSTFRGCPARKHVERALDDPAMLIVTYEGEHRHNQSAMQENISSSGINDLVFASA

AAAAAACAGGCCGATTCCGATCCCGGAAAA was tested. Which binding signal did it give?
Its binding signal is 0.535 ± 0.0919 absorbance.

With AAAAAACGCTCCGTTTTTGCAATGCGAAAA as the sequence, how does the binding signal read?
The binding signal was 0.61 ± 0.0707 absorbance.

AAAAAACTGGCGACTGCCAGTGGTAGAAAA was tested. Which binding signal did it give?
Its binding signal is 0.385 ± 0.0354 absorbance.

How did the binding signal turn out when AAAAAAATGATTGCCAATGCTCGCAAAAAA was run?
Its binding signal is 0.73 ± 0.156 absorbance.

For AAAAAACTGCTTGCCCCTGTCTCCATAAAA, which binding signal is on record?
Its binding signal is 0.67 ± 0.17 absorbance.

With AAAAAAGTAGGTGCTGATGCTGGCCGAAAA as the sequence, how does the binding signal read?
Its binding signal is 0.59 ± 0.0141 absorbance.

With AAAAAACGCCGGACAATCAGGCGCTCAAAA as the sequence, how does the binding signal read?
Its binding signal is 0.625 ± 0.177 absorbance.

How did the binding signal turn out when AAAAAAGAGAATTGTCAGTGCCCAACAAAA was run?
The binding signal was 0.705 ± 0.106 absorbance.

Which binding signal does the source give for AAAAAAGTTCGTGCTTAACCCAGTTTAAAA here?
Its binding signal is 0.69 ± 0.099 absorbance.

Which binding signal does the source give for AAAAAATCGGGCCCCGTTAGCACTCTAAAA here?
The binding signal was 0.665 ± 0.12 absorbance.

For AAAAAATTTCTATTTCATCTTTGCCCAAAA, which binding signal is on record?
The binding signal was 0.72 ± 0.156 absorbance.

With AAAAAAAGTTCGCGGATTTCGGCCATAAAA as the sequence, how does the binding signal read?
Its binding signal is 0.685 ± 0.148 absorbance.

Which binding signal does the source give for AAAAAATTTGTTCGGGCTCATAACTGAAAA here?
Its binding signal is 0.595 ± 0.148 absorbance.

AAAAAAATCAGCCTGACTCTGGGCGTAAAA was tested. Which binding signal did it give?
Its binding signal is 0.71 ± 0.141 absorbance.

AAAAAACTGGTGTATCTCCTCAATTAAAAA was tested. Which binding signal did it give?
Its binding signal is 0.635 ± 0.0636 absorbance.

AAAAAAAACTGTCGCCCCCGGCTGGCAAAA was tested. Which binding signal did it give?
Its binding signal is 0.545 ± 0.12 absorbance.

AAAAAAGCCATCATGGTTAGTGTACAAAAA was tested. Which binding signal did it give?
Its binding signal is 0.665 ± 0.148 absorbance.

With AAAAAATCCACGACTCAGCAGCTCTTAAAA as the sequence, how does the binding signal read?
The binding signal was 0.68 ± 0.0707 absorbance.

For AAAAAATCTATTCCATTTCGCCTTCTAAAA, which binding signal is on record?
The binding signal was 0.68 ± 0.141 absorbance.

For AAAAAAGGCTTCCACTTTGAGTTTGCAAAA, which binding signal is on record?
The binding signal was 0.57 ± 0.099 absorbance.

For AAAAAAACTTCTGTCCCTGTTCCCGTAAAA, which binding signal is on record?
The binding signal was 0.55 ± 0.127 absorbance.

How did the binding signal turn out when AAAAAATCTTCTTGTTTCTTATTTCTAAAA was run?
The binding signal was 0.625 ± 0.12 absorbance.

For AAAAAAAGGGTGCTATTCGTCGACACAAAA, which binding signal is on record?
Its binding signal is 0.63 ± 0.141 absorbance.

For AAAAAAAGGTCATTGCTGCTGGTGTTAAAA, which binding signal is on record?
The binding signal was 0.735 ± 0.106 absorbance.

AAAAAACGCAACTCCGGATGTGGGGTAAAA was tested. Which binding signal did it give?
The binding signal was 0.545 ± 0.0636 absorbance.

How did the binding signal turn out when AAAAAAAAGCGTTACATCATATGGAAAAAA was run?
Its binding signal is 0.56 ± 0.0566 absorbance.

For AAAAAACGCCTTATGCCTCCCGCTCGAAAA, which binding signal is on record?
The binding signal was 0.675 ± 0.0354 absorbance.

How did the binding signal turn out when AAAAAATCGCGTCCGTGCTCAATCCAAAAA was run?
The binding signal was 0.48 ± 0.0566 absorbance.

Which binding signal does the source give for AAAAAAGCCCCTTGCGCCTCTCTACCAAAA here?
Its binding signal is 0.62 ± 0.0424 absorbance.

Which binding signal does the source give for AAAAAACAGTTCGATGTCACCCCCGCAAAA here?
The binding signal was 0.565 ± 0.106 absorbance.

AAAAAAAAATGCTAGCGCGTACGTAAAAAA was tested. Which binding signal did it give?
The binding signal was 0.69 ± 0.17 absorbance.

Which binding signal does the source give for AAAAAAGTGCGTTCACGCTTGTATCTAAAA here?
The binding signal was 0.69 ± 0.17 absorbance.

Which binding signal does the source give for AAAAAAATGCGCCCTTTCTGACATAAAAAA here?
The binding signal was 0.615 ± 0.106 absorbance.

AAAAAAGTGTTAGATTGTAGTTGATAAAA was tested. Which binding signal did it give?
Its binding signal is 0.675 ± 0.106 absorbance.

Which binding signal does the source give for AAAAAATCCCCCCGTTTCACTCTTGCAAAA here?
Its binding signal is 0.66 ± 0.141 absorbance.

With AAAAAATTAGCTTATCCTTGCTTGTGAAAA as the sequence, how does the binding signal read?
Its binding signal is 0.655 ± 0.134 absorbance.

For AAAAAATTCCCAGCGTATCCGACCCGAAAA, which binding signal is on record?
The binding signal was 0.535 ± 0.0778 absorbance.

With AAAAAACCACCCAGTCTGTTTCTACTAAAA as the sequence, how does the binding signal read?
The binding signal was 0.54 ± 0.141 absorbance.

— paper PMC3795721, “Screening for Protein-DNA Interactions by Automatable DNA-Protein Interaction ELISA”
